Test results as given in PubChem BioAssay (EPA / NIEHS).
Inconclusive results are not listed. The source made the active and inactive calls. The calls were made as follows: active = hit-call score of the fitted dose curve at least 0.9, where 1 is the maximum; inconclusive = response in the unintended direction; inactive = score below 0.9.

Target: Androgen receptor (Homo sapiens) (UniProt P10275)
Sequence (P10275 whole entry, looked up): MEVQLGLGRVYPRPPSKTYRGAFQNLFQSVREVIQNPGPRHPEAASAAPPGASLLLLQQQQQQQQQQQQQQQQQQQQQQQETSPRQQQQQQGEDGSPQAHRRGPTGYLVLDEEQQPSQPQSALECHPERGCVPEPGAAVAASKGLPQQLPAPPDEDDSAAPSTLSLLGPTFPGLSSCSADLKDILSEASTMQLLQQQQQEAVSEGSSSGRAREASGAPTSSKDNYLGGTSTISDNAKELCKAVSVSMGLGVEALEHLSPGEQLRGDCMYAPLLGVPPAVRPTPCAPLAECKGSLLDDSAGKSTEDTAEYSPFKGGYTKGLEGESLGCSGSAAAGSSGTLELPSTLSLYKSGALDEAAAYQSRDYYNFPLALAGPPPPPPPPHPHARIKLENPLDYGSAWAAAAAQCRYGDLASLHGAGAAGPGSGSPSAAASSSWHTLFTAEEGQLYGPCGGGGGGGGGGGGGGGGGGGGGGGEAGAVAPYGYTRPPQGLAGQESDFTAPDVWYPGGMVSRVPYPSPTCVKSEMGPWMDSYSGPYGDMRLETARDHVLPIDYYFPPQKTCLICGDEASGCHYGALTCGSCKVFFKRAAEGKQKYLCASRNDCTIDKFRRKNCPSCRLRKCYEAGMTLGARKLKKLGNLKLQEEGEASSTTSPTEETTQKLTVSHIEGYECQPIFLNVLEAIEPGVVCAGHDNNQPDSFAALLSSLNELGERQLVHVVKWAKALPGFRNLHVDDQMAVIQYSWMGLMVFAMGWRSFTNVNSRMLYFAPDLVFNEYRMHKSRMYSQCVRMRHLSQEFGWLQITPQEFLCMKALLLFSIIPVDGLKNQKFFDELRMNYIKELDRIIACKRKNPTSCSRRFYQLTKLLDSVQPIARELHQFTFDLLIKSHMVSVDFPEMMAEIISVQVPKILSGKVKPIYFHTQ
Assay: ATG_AR_TRANS: Attagene TRANS-FACTORIAL HepG2 Assay for human Androgen Receptor (AR) (AID 2282973)
Conditions: HepG2 Attagene TRANS-FACTORIAL AR reporter transcription
In short: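 Chimeric nuclear receptor–Gal4 activity was assessed in human HepG2 hepatocytes after 24 h chemical dosing. Induced reporter mRNA was detected via labelled RT-PCR fragments on capillary electrophoresis, and gain of signal was analysed against DMSO.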
In the case of `O=c1ccc(=O)[nH][nH]1`, the outcome is reported as “inactive”.
For `CC(C)=CC1C(C(=O)OCN2C(=O)C3=C(CCCC3)C2=O)C1(C)C` (stereo not given), the outcome was “inactive”.
For `CCCCOC(=O)c1ccccc1C(=O)O`, the outcome was “inactive”.
In the case of `COc1ccc(C(=CC(=O)N2CCOCC2)c2ccc(Cl)cc2)cc1OC`, the outcome is reported as “inactive”.
For `Cc1nn(-c2cc(NS(C)(=O)=O)c(Cl)cc2Cl)c(=O)n1C(F)F`, the outcome was “inactive”.

Tested on: not listed separately
Assay: ATG_M_19_TRANS: Attagene TRANS-FACTORIAL HepG2 Assay for M19 Transcription Factor (Internal Marker) (AID 2282974)
Conditions: HepG2 Attagene TRANS-FACTORIAL M19 internal marker reporter
In short: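 Cells: human HepG2, transiently transfected with multiplexed reporter transcription units. Exposure: 24 h. Detection: RT-PCR of reporter mRNA with capillary electrophoresis. Analysis: gain-of-signal vs DMSO.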
In the case of `COP(=O)(OC)OC(Br)C(Cl)(Cl)Br` (stereo not given), the outcome is reported as “inactive”.
With `CN(C)C(=O)Nc1cccc(C(F)(F)F)c1` the outcome was “inactive”.
With `CNC(=O)ON=C(C)SC` the outcome was “inactive”.
For `O=c1ccc(=O)[nH][nH]1`, the outcome was “inactive”.
With `CCOP(=S)(OCC)Oc1ccc2c(C)c(Cl)c(=O)oc2c1` the outcome was “inactive”.
With `CC(C)[C@H](C(=O)O[C@H](C#N)c1cccc(Oc2ccccc2)c1)c1ccc(Cl)cc1` the outcome was “inactive”.
With `O=C(O)c1cc(Oc2ccc(C(F)(F)F)cc2Cl)ccc1[N+](=O)[O-]` the outcome was “inactive”.
With `Nc1nc(N)nc(NC2CC2)n1` the outcome was “inactive”.
With `CC(C1CC1)C(O)(Cn1cncn1)c1ccc(Cl)cc1` (stereo not given) the outcome was “inactive”.
In the case of `C[N+]1(C)CCCCC1`, the outcome is reported as “inactive”.
For `FC(F)C(F)(F)OCC(Cn1cncn1)c1ccc(Cl)cc1Cl` (stereo not given), the outcome was “inactive”.
In the case of `CCNc1nc(Cl)nc(NC(C)(C)C#N)n1`, the outcome is reported as “inactive”.
With `CC(C)=CC1C(C(=O)OCN2C(=O)C3=C(CCCC3)C2=O)C1(C)C` (stereo not given) the outcome was “inactive”.
For `CCC(=NOC/C=C/Cl)C1=C(O)CC(C2CCOCC2)CC1=O` (stereo not given), the outcome was “inactive”.
With `CCOC(=O)CC(SP(=O)(OC)OC)C(=O)OCC` (stereo not given) the outcome was “inactive”.
For `CCCCOC(=O)c1ccccc1C(=O)O`, the outcome was “inactive”.
In the case of `CCCOCC(=Nc1ccc(Cl)cc1C(F)(F)F)n1ccnc1`, the outcome is reported as “inactive”.
In the case of `CN(C)[C@@H]1C(=O)C(C(N)=O)=C(O)[C@@]2(O)C(=O)C3=C(O)c4c(O)cccc4[C@@](C)(O)[C@H]3[C@H](O)[C@@H]12`, the outcome is reported as “inactive”.
For `CC(Oc1cccc(Cl)c1)C(=O)O` (stereo not given), the outcome was “inactive”.
For `COc1ccc(C(=CC(=O)N2CCOCC2)c2ccc(Cl)cc2)cc1OC`, the outcome was “inactive”.
For `Cc1nn(-c2cc(NS(C)(=O)=O)c(Cl)cc2Cl)c(=O)n1C(F)F`, the outcome was “inactive”.
For `CCOC(=O)COc1cc(-c2nn(C)c(OC(F)F)c2Cl)c(F)cc1Cl`, the outcome was “inactive”.

Tested on: not listed separately
Assay: ATG_Hpa5_TRANS: Attagene TRANS-FACTORIAL HepG2 Assay for human GAL4-Hpa5 Hepatocyte Transcription Factor Basal Promoter (AID 2282975);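 also: hits are increases in reporter mRNA over DMSO baseline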
Conditions: HepG2 Attagene GAL4-Hpa5 transcription reporter
In short: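 Basal-promoter GAL4 background control within the HepG2 trans-factorial panel of transiently transfected reporter units. Reporter mRNA is measured 24 h after dosing by RT-PCR and capillary electrophoresis, fitted for gain of signal versus DMSO.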
For `CNC(=O)ON=C(C)SC`, the outcome was “inactive”.
For `O=c1ccc(=O)[nH][nH]1`, the outcome was “inactive”.
In the case of `CSC1=N[C@@](C)(c2ccccc2)C(=O)N1Nc1ccccc1`, the outcome is reported as “inactive”.
For `C[Si](Cn1cncn1)(c1ccc(F)cc1)c1ccc(F)cc1`, the outcome was “inactive”.
With `CC(C)[C@H](C(=O)O[C@H](C#N)c1cccc(Oc2ccccc2)c1)c1ccc(Cl)cc1` the outcome was “inactive”.
With `O=C(O)c1cc(Oc2ccc(C(F)(F)F)cc2Cl)ccc1[N+](=O)[O-]` the outcome was “inactive”.
In the case of `CCOP(=S)(OCC)SCCSCC`, the outcome is reported as “inactive”.
In the case of `CCOP(=S)(OCC)Oc1cc(C)nc(C(C)C)n1`, the outcome is reported as “inactive”.
For `CCNc1nc(Cl)nc(NC(C)(C)C#N)n1`, the outcome was “inactive”.
In the case of `CC(C)=CC1C(C(=O)OCN2C(=O)C3=C(CCCC3)C2=O)C1(C)C` (stereo not given), the outcome is reported as “inactive”.
In the case of `CCC(=NOC/C=C/Cl)C1=C(O)CC(C2CCOCC2)CC1=O` (stereo not given), the outcome is reported as “inactive”.
For `CCOC(=O)CC(SP(=O)(OC)OC)C(=O)OCC` (stereo not given), the outcome was “inactive”.
In the case of `CCCOCC(=Nc1ccc(Cl)cc1C(F)(F)F)n1ccnc1`, the outcome is reported as “inactive”.
In the case of `CN(C)[C@@H]1C(=O)C(C(N)=O)=C(O)[C@@]2(O)C(=O)C3=C(O)c4c(O)cccc4[C@@](C)(O)[C@H]3[C@H](O)[C@@H]12`, the outcome is reported as “inactive”.
In the case of `CC(Oc1cccc(Cl)c1)C(=O)O` (stereo not given), the outcome is reported as “inactive”.
With `COc1ccc(C(=CC(=O)N2CCOCC2)c2ccc(Cl)cc2)cc1OC` the outcome was “inactive”.
With `CCOC(=O)COc1cc(-c2nn(C)c(OC(F)F)c2Cl)c(F)cc1Cl` the outcome was “inactive”.
In the case of `CC(=NC#N)N(C)Cc1ccc(Cl)nc1`, the outcome is reported as “inactive”.
